Screens as filed in PubChem BioAssay.
ELG1 genotox = induces genotoxicity in HEK293T cells with luciferase-tagged ELG1; HEK293T ELG1-luciferase reporter, luminescence, 16 h; Potency, µM (top dose mostly 46 µM), without a hit: top-dose activity change, positive = activation, actives largely listed as activators; actives 1.3% (n = 330,000); AID 504466; also: % of control where 0% means no effect; nearly all actives have a fitted effect of over 60% in size
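16 hr compound incubation (37 °C, 5% CO2) of HEK293T cells carrying luciferase-tagged ELG1; luciferase then measured by ONE-Glo luminescence after 30 min at RT.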
Rab9 prom act = activates the Rab9 promoter; Huh7 Rab9 promoter-luciferase reporter, luminescence, 24 h; Potency, µM (series often up to 9.22 µM), for the others: at the top dose activation, negative = inhibition, usual class: activators; actives 2.8% (n = 320,000); also: % of control where 0% means no effect; nearly all actives have a fitted effect of over 60% in size
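Huh7 reporter line, Rab9 promoter upstream of luciferase. Compound exposure 24 h at 37 °C in reduced-serum medium with 10% FBS. Read-out: luminescence.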
FLuc counter = counter-screen for miR-21 project: firefly luciferase inhibitors or activators. actives 6.9% (n = 360,000). purified FLuc, Km substrates, luminescence inhibition. P08659. AID 588342. Potency, µM (top dose mostly 57.5 µM), without a hit: at the top dose activity change, negative = inhibition, most hits filed as inhibitors;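 also: plate controls were vehicle for no effect and reference inhibitor for full effect; nearly all actives have a fitted effect of over 55% in size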
Target sequence (P08659 whole entry, looked up): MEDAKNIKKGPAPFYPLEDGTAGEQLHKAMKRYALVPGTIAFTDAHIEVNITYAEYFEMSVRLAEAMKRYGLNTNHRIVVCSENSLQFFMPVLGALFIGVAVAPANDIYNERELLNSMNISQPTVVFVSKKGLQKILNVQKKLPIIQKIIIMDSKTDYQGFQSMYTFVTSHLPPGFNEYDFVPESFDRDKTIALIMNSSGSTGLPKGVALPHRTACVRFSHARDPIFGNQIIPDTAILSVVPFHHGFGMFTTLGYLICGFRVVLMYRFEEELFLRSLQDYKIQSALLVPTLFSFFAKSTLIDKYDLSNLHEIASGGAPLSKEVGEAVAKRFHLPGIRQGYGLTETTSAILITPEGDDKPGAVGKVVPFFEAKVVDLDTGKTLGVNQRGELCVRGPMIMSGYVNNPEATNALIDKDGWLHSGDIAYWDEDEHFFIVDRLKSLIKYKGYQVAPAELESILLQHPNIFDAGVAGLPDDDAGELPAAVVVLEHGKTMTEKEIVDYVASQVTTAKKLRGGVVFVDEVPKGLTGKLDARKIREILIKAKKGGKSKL
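Purified P. pyralis luciferase, 10 nM final, with Km-level 10 uM D-luciferin and 10 uM ATP in 50 mM Tris acetate pH 7.5, 10 mM Mg acetate, 0.01% Tween-20, 0.05% BSA; 6-point qHTS titration about 60 µM downward; luminescence read.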
SMN2 splice enh = increases expression of the SMN2 splice variant | HEK293 SMN2-luciferase splicing reporter, luminescence, 30-36 h | Potency, µM (series often up to 46.1 µM), without a hit: at the highest dose activity change, positive = activation, most hits filed as activators | actives 2.8% (n = 210,000) | AID 1458; also: % of control where 0% means no effect; nearly all actives have a fitted effect of over 55% in size
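HEK293 cells carry an SMN2 […]–luciferase reporter in which exon 7 inclusion puts luciferase in frame. Cells were plated 10-12 h before compound addition, then incubated 30-36 h at 37C. ONE-Glo luminescence was read; sodium butyrate at 4.5 mM final served as control.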
NPC1 promoter act = activators of NPC1 promoter | Potency, µM (highest dose often 9.22 µM), for the others: top-dose activation, actives largely listed as activators | Huh7 NPC1 promoter luciferase reporter, 24 h | actives 2.4% (n = 320,000) | AID 485313; also: % of control where 0% means no effect; nearly all actives have a fitted effect of over 60% in size
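Stably transfected Huh7 (NPC1 promoter→luciferase), 1500 cells/well in Opti-MEM + 10% FBS, 2 h settle, then compound 24 h at 37 °C. Luminescence after 10 min with Amplite reagent.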
ELG1 repair inh = blocks ELG1-dependent DNA repair in HEK293T cells. Potency, µM (highest dose often 46.1 µM), for the others: at the highest dose activity change, negative = inhibition, usual class: inhibitors. AID 504467. HEK293T ELG1-luciferase reporter, luminescence, 16 h; DNA damage induced by 5-fluorouridine. actives 2.3% (n = 330,000); also: % is scaled to controls: 0 for no effect and ±100 for the full control effect; nearly all actives have a fitted effect of over 55% in size
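DMSO vehicle served as the neutral condition. Each well held 2,000 cells given 5-fluorouridine plus compound; after 16 hr at 37 °C/5% CO2, ONE-Glo was added and luciferase measured 30 min later.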
Active calls of the source: *; [ ] = dose if it differs, or a comment. An excerpt weighted towards active compounds, which were near 9.2% of everything screened. Calls follow the shape of the dose curve; as a rule, active = well fitted curve in the direction sought with a large enough effect; inconclusive = small, poorly fitted or top-dose-only effect, or another doubt; inactive = no such curve, though single readings can be large; an effect the other way counts as inactive or inconclusive. Potency is read from the fitted curve at half-maximal effect.

Results for CC(C)(C)c1ccc(NC(=O)C2=CN3CCS(=O)(=O)N=C3C=C2)cc1 ?
ELG1 genotox: 0%; Rab9 prom act: 0%; FLuc counter: 15µM*; NPC1 promoter act: 0%; ELG1 repair inh: 16%

How did CCN(CC)CCCN(Cc1cc2cc3c(cc2[nH]c1=O)OCO3)C(=S)Nc1ccccc1OC do in these assays?
ELG1 genotox: 2%; Rab9 prom act: -5%; FLuc counter: 5%; NPC1 promoter act: -2%; ELG1 repair inh: 14%

What do the screens show for `COc1ccc(/C=C2\C(=O)ON=C2c2ccccc2)cc1OC`?
ELG1 genotox: inconclusive; Rab9 prom act: 2%; FLuc counter: inconclusive; NPC1 promoter act: -1%; ELG1 repair inh: 26%

What do the screens show for `Cc1csc2nc(COC(=O)CNC(=O)c3ccccc3Cl)cc(=O)n12`?
FLuc counter: 3%

How did CC(=O)c1cccc(NC(=O)Nc2cccnc2)c1 do in these assays?
ELG1 genotox: -10%; Rab9 prom act: -1%; FLuc counter: inconclusive; SMN2 splice enh: -6%; NPC1 promoter act: 12%; ELG1 repair inh: 3.7µM*

Results for Cc1ccc(NC(=O)c2oc3ccccc3c2C)nc1 ?
ELG1 genotox: inconclusive; Rab9 prom act: 3.2µM*; FLuc counter: 12µM*; NPC1 promoter act: 3.5µM*; ELG1 repair inh: inconclusive

How did Cc1nc2ccc(NC(=O)c3cccs3)cc2s1 do in these assays?
ELG1 genotox: inconclusive; Rab9 prom act: 2.5µM*; FLuc counter: 17µM*; NPC1 promoter act: 3.5µM*; ELG1 repair inh: inconclusive

How did NC(=O)c1cc(S(=O)(=O)Nc2ccc(OC(F)(F)F)cc2)cs1 do in these assays?
ELG1 genotox: -5%; Rab9 prom act: 2%; FLuc counter: 2%; NPC1 promoter act: -4%; ELG1 repair inh: -8%

Results for COc1ccccc1NC(=O)CC(C)n1nc(C)cc1C (stereo not drawn) ?
FLuc counter: -2%

How did O=S(=O)(Cc1nnnn1-c1ccccc1)c1ccc(F)cc1 do in these assays?
ELG1 genotox: 5%; Rab9 prom act: 7%; FLuc counter: 1%; NPC1 promoter act: 3%; ELG1 repair inh: 6%

Results for Cn1cc(/C=C2/SC(=O)N(c3ccccc3)C2=O)c2ccccc21 ?
ELG1 genotox: 3%; Rab9 prom act: 6.3µM*; FLuc counter: 6µM*; SMN2 splice enh: 13%; NPC1 promoter act: inconclusive; ELG1 repair inh: inconclusive

How did Cc1ccc(NC(=O)CC2=NC(=O)C(CC(=O)Nc3ccccc3C)S2)cc1 (stereo not drawn) do in these assays?
ELG1 genotox: 0%; Rab9 prom act: -2%; FLuc counter: 2%; SMN2 splice enh: 21%; NPC1 promoter act: 2%; ELG1 repair inh: -3%

What do the screens show for `COc1ccc(-c2nc(CSCC(=O)NCCC3=CCCCC3)c(C)o2)cc1OC`?
ELG1 genotox: 1%; Rab9 prom act: 11%; FLuc counter: 4%; SMN2 splice enh: -9%; NPC1 promoter act: -1%; ELG1 repair inh: inconclusive

What do the screens show for `S=C(NCc1ccccc1)Nc1ccc2ccccc2c1`?
ELG1 genotox: inconclusive; Rab9 prom act: inconclusive; FLuc counter: 13µM*; NPC1 promoter act: 2.2µM*; ELG1 repair inh: inconclusive

Results for CCOc1ccc(C(=O)c2ccccc2C(=O)O)cc1OCC ?
ELG1 genotox: 2%; Rab9 prom act: -4%; FLuc counter: 1%; SMN2 splice enh: 3%; NPC1 promoter act: -2%; ELG1 repair inh: 2%

What do the screens show for `COc1cccc(C(=O)Nc2ccccc2)c1`?
ELG1 genotox: inconclusive; Rab9 prom act: inconclusive; FLuc counter: 24µM*; SMN2 splice enh: inconclusive; NPC1 promoter act: inconclusive; ELG1 repair inh: inconclusive

What do the screens show for `Cc1cccc2nc(C(=O)Nc3cccc(C(=O)NC4CC4)c3)cn12`?
ELG1 genotox: 11%; Rab9 prom act: 3.2µM*; FLuc counter: 2.4µM*; NPC1 promoter act: inconclusive; ELG1 repair inh: inconclusive

Results for CCOC(=O)c1c(C)[nH]c(NC(=O)NNC(=O)c2ccccc2Cl)c1C ?
ELG1 genotox: 0%; Rab9 prom act: -3%; NPC1 promoter act: 1%; ELG1 repair inh: 0%

How did COc1ccc(OCc2cc(C(=O)N3CCN(C4CCCC4)CC3)no2)c(Cl)c1 do in these assays?
ELG1 genotox: inconclusive; Rab9 prom act: inconclusive; FLuc counter: 21µM*; NPC1 promoter act: 3.2µM*; ELG1 repair inh: inconclusive

What do the screens show for `Cc1cc(C(=O)N/N=C/c2ccncc2)c2ccccc2n1`?
ELG1 genotox: -2%; Rab9 prom act: -4%; FLuc counter: 2%; NPC1 promoter act: 0%; ELG1 repair inh: -25%

Results for Fc1ccccc1-c1nc(-c2ccc(Br)o2)no1 ?
ELG1 genotox: inconclusive; Rab9 prom act: inconclusive; FLuc counter: 0.85µM*; NPC1 promoter act: 0.5µM*; ELG1 repair inh: inconclusive

Results for CCOC(=O)CCc1c(C)c2ccc(OCc3ccc([N+](=O)[O-])cc3)cc2oc1=O ?
ELG1 genotox: 6%; Rab9 prom act: 1%; FLuc counter: 4%; SMN2 splice enh: -5%; NPC1 promoter act: 3%; ELG1 repair inh: 1%

What do the screens show for `O=c1oc2ccccc2c(N2CCN(c3ccc(F)cc3)CC2)c1CN1CCCC1`?
FLuc counter: 0%; SMN2 splice enh: -6%

How did COc1cccc(C(=O)Nc2ccc3ccccc3c2)c1 do in these assays?
ELG1 genotox: inconclusive; Rab9 prom act: 0.79µM*; FLuc counter: 0.48µM*; NPC1 promoter act: 3.2µM*; ELG1 repair inh: inconclusive

What do the screens show for `CCOC(=O)COc1ccc(/C=C2/C(=O)NN(c3ccc(F)cc3)C2=O)cc1OC`?
ELG1 genotox: 8%; Rab9 prom act: 0%; FLuc counter: inconclusive; NPC1 promoter act: -3%; ELG1 repair inh: 56%

What do the screens show for `COC(=O)c1cccc(NC(=O)c2ccccc2)c1`?
ELG1 genotox: 7%; Rab9 prom act: inconclusive; FLuc counter: inconclusive; NPC1 promoter act: 24%; ELG1 repair inh: inconclusive

What do the screens show for `Cc1c(O)ccc(C(=O)COc2ccc(F)cc2)c1O`?
ELG1 genotox: 2%; Rab9 prom act: 5µM*; FLuc counter: 12µM*; NPC1 promoter act: inconclusive; ELG1 repair inh: inconclusive
